Measured values taken from PubChem BioAssay (EPA / NIEHS).
Values joined by “and” are separate entries in the source; they are usually repeats but may differ in a detail not shown here. Equal entries are not always repeated. Active and inactive are the calls of the source. Rule for the calls: active = hit-call score of the fitted dose curve at least 0.9, where 1 is the maximum; inactive = score below 0.9.

Legend:
[1] = molecular target: Nuclear respiratory factor 1 (Homo sapiens) (UniProt Q16656); assay: ATG_NRF1_CIS: Attagene CIS-FACTORIAL HepG2 Assay for human Nuclear Respiratory Factor 1 (NRF1) Orphan Gene (AID 2282987); details: HepG2 NRF1 cis-element reporter, Attagene multiplex; actives raise or lower the signal
In short: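 Multiplexed cis-reporter assay, HepG2 cells, 24 h treatment. Total RNA → oligo(dT) RT → PCR with reporter-specific primers → 6-FAM primer extension → HpaI cut → CE. Bidirectional fit vs DMSO.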

[2] = ATG_NFI_CIS: Attagene CIS-FACTORIAL HepG2 Assay for human Nuclear Factor I (NFI) (AID 2282989); details: HepG2 cis-regulatory reporter, NFI response element transcription; actives raise or lower the signal
In short: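 Reporter transcripts were measured by RT-PCR with fluorescent primer extension and capillary electrophoresis 24 h post-treatment. HepG2 cells carried transiently transfected cis-regulated reporter constructs reporting endogenous factor activity; gain or loss fitted against DMSO baseline.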

[3] = molecular target: Myc proto-oncogene protein (Homo sapiens) (UniProt P01106); assay: ATG_Myc_CIS: Attagene CIS-FACTORIAL HepG2 Assay for human Myelocytomatosis (Myc) Proto-Oncogene Transcription Factor (AID 2282990); details: HepG2, Attagene cis-reporter transcription factor activity; actives raise or lower the signal
In short: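 Transiently transfected HepG2 cells bearing cis-promoter reporter units for endogenous transcription factors; 24 h exposure. Reporter mRNA measured by RT-PCR, 6-FAM primer extension, HpaI cut and capillary electrophoresis; bidirectional fit relative to DMSO.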

[4] = ATG_NF_kB_CIS: Attagene CIS-FACTORIAL HepG2 Assay for human Nuclear Factor Kappa B (NF-kB) (AID 2282991); details: HepG2 Attagene cis-factorial NF-kB reporter mRNA; actives raise or lower the signal
In short: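 Transient MRTU transfection of human HepG2 liver cells → 24 h chemical exposure → total RNA, oligo(dT) RT → PCR, 6-FAM primer extension, HpaI digest 2 h 37 C → CE fragment analysis. Bidirectional fitting, DMSO negative control.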

[5] = ATG_NRF2_ARE_CIS: Attagene CIS-FACTORIAL HepG2 Assay for human Nuclear Factor Erythroid 2 Related Factor 2 (NFR2) response to Antioxidant Response Elements (ARE) (AID 2282992); details: HepG2 Attagene ARE/NRF2 reporter, transcription factor activity; actives raise or lower the signal;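 for AC50: reporter mRNA level measured by RT-PCR and capillary electrophoresis fluorescence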
In short: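 HepG2 cells transiently transfected with multiplexed cis-element reporter constructs, 24 h after chemical dosing; reporter mRNA quantified by RT-PCR, fluorescent primer extension, HpaI digestion and capillary electrophoresis. Bidirectional fit relative to DMSO.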

[6] = ATG_Oct_MLP_CIS: Attagene CIS-FACTORIAL HepG2 Assay for human Octamer-Binding Transcription Factor (Oct) (AID 2282993); details: HepG2 Attagene cis-factorial Oct reporter, mRNA; actives raise or lower the signal
In short: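 Readout is reporter transcript level from RT-PCR with fluorescent primer extension and capillary electrophoresis, fitted in both directions against DMSO. Transfected HepG2 reporter units report endogenous factor activity after 24 h dosing.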

[7] = molecular target: Cellular tumor antigen p53 (Homo sapiens) (UniProt P04637); assay: ATG_p53_CIS: Attagene CIS-FACTORIAL HepG2 Assay for human p53 Transcription Factor (AID 2282994); details: HepG2 p53 cis-element reporter, Attagene mRNA; actives raise or lower the signal
In short: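 HepG2 cells transiently transfected with cis-regulated multiple reporter transcription units, dosed 24 h. Reporter mRNA measured by RT-PCR, 6-FAM primer extension, HpaI digestion and capillary electrophoresis; bidirectional fit relative to DMSO.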

[8] = BSK_3C_TissueFactor: BioMAP Diversity Plus: 3C Assay for Tissue Factor Biomarker Activity (AID 2282997); details: BioMAP 3C HUVEC, tissue factor biomarker readout; actives raise or lower the signal
In short: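 ELISA read-out of Tissue Factor levels on human umbilical vein endothelium collected 24 h after chemical dosing. Gain or loss of signal was fitted relative to DMSO.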

[9] = BSK_3C_uPAR: BioMAP Diversity Plus: 3C Assay for Urokinase-type plasminogen activator receptor (uPAR) Biomarker Activity (AID 2282998); details: BioMAP 3C HUVEC, uPAR biomarker ELISA; actives raise or lower the signal
In short: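 Cell-surface uPAR on HUVEC (3C system) read by ELISA at 24 h post-treatment, with DMSO as baseline and fitting in both directions. Parallel cultures stained with SRB to flag overt cytotoxicity.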

[10] = BSK_3C_VCAM1: BioMAP Diversity Plus: 3C Assay for Vascular cell adhesion molecule 1 (VCAM1) Biomarker Activity (AID 2282999); details: BioMAP 3C HUVEC, VCAM1 ELISA, cytokine-stimulated; actives raise or lower the signal
In short: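 Human umbilical vein endothelial cells (3C system), biomarker read by ELISA 24 h after dosing; bidirectional fit against DMSO baseline. Cytotoxicity tracked by SRB total-protein staining in parallel cultures at biomarker time.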

Measured: AC50

Chain of Myc proto-oncogene protein (Homo sapiens) (P01106 whole entry, looked up): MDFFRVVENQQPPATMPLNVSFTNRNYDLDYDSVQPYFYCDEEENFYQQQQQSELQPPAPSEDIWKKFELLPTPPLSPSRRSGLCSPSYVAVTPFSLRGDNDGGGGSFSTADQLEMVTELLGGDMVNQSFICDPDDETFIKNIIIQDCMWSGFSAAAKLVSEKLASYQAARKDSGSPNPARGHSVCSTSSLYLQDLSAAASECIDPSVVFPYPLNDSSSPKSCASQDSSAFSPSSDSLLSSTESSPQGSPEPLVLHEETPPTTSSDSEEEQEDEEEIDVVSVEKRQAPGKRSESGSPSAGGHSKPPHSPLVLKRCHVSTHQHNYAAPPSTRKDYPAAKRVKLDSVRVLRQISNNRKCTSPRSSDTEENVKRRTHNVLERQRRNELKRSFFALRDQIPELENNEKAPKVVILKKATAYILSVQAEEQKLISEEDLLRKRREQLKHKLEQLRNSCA
Chain of Nuclear respiratory factor 1 (Homo sapiens) (Q16656 whole entry, looked up): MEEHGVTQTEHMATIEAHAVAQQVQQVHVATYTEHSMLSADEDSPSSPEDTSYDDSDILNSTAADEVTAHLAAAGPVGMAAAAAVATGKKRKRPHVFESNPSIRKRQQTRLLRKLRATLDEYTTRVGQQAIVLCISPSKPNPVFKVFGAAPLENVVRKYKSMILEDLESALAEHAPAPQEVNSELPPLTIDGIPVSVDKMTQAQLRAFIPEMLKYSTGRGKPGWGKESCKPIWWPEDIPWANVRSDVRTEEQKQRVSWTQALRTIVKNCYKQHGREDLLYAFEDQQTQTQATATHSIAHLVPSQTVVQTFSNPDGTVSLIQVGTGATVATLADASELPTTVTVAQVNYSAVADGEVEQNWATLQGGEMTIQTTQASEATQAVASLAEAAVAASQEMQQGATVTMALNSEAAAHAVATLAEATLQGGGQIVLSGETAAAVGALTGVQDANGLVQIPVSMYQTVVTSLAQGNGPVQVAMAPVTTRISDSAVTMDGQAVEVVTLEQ
Chain of Cellular tumor antigen p53 (Homo sapiens) (P04637 whole entry, looked up): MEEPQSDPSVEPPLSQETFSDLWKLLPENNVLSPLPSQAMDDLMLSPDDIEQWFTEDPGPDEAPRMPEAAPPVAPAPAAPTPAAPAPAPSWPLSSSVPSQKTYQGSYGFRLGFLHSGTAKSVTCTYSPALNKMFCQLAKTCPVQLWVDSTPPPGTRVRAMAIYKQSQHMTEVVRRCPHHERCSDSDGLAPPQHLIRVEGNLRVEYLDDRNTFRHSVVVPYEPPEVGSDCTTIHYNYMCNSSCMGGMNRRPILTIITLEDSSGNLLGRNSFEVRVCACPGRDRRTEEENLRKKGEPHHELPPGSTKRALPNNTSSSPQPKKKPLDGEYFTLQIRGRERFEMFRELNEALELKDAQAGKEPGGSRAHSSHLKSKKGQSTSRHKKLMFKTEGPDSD

Nc1ccnc(=O)[nH]1
inactive: [1] | [2] | [3] | [4] | [5] | [6] | [7]

CC1=C(O)C(=O)C(C)O1 (stereo not drawn)
inactive: [1] | [2] | [3] | [4] | [5] | [6] | [7]

COc1cc(O)c(C(=O)c2ccccc2)cc1S(=O)(=O)O
inactive: [1] | [2] | [3] | [4] | [5] | [6]

CCCC=C(C=O)CC
inactive: [1] | [2] | [3] | [4] | [5] | [6]

CCOB(OCC)OCC
inactive: [1] | [2] | [3] | [4] | [5] | [6] | [7]

Cc1cc(C)n(CO)n1
inactive: [1] | [2] | [3] | [4] | [5] | [6] | [7]

Oc1ccc(/C=C/c2cc(O)cc(O)c2)cc1
inactive: [2] | [3] | [6] | [7] | [8] | [9] | [10]
active: [1] 179 µM | [4] 100 µM | [5] 24.6 µM

O=C(Nc1ccccc1)c1cc(Cl)ccc1O
active: [2] 5.49 µM | [5] 2.35 µM | [6] 15.1 µM
inactive: [1] | [3] | [4] | [7]

CC(=O)CCC=C(C)C
inactive: [1] | [2] | [3] | [4] | [5] | [6] | [7]

CCCC1CCCC(=O)O1 (stereo not drawn)
inactive: [1] | [2] | [3] | [4] | [5] | [6] | [7]

Cc1c(C(=O)c2c[nH]n(C)c2=O)ccc(S(C)(=O)=O)c1C1=NOCC1
inactive: [1] | [2] | [3] | [4] | [5] | [6] | [7]

CCCCCCO
inactive: [1] | [2] | [3] | [4] | [5] | [6] | [7]

CC(=O)CC(=O)Nc1ccccc1C
inactive: [1] | [2] | [3] | [4] | [5] | [6] | [7]

CC(=O)OCC=C(C)C
inactive: [1] | [2] | [3] | [4] | [5] | [6] | [7]

Oc1ccccc1Cc1ccccc1O
inactive: [1] | [2] | [3] | [4] | [9] | [10]
active: [5] 40.7 µM | [6] 134 µM | [7] 100 µM

[Cl][Eu]([Cl])[Cl]
inactive: [1] | [2] | [3] | [4] | [5] | [6] | [7]

CCCC(C)C(=O)OCC (stereo not drawn)
inactive: [1] | [2] | [3] | [4] | [5] | [6] | [7] | [8] | [9] | [10]

C=C(C)C(=O)OCCCCCCCCCCCC
inactive: [1] | [2] | [3] | [4] | [5] | [6] | [7] | [8] | [9] | [10]

CC/C=C\C/C=C\C/C=C\CCCCCCCC(=O)OC
active: [4] 32.4 µM | [5] 48.1 µM | [6] 135 µM | [9] 31.6 µM | [10] 14.2 µM
inactive: [1] | [2] | [3] | [7]

CCCC(CC)c1ccccc1 (stereo not drawn)
inactive: [3] | [4] | [6] | [7]
active: [1] 158 µM | [2] 181 µM | [5] 165 µM

CCCCCCOC(=O)CCCCC(=O)OCCCCCC
inactive: [1] | [2] | [3] | [4] | [5] | [6] | [7] | [8] | [9] | [10]

c1ccc(Nc2cccc3ccccc23)cc1
inactive: [4]
active: [1] 52.1 µM | [2] 50.1 µM | [3] 46.7 µM | [5] 33.4 µM | [6] 53.3 µM | [7] 57.1 µM | [9] 27.6 µM and 24.7 µM | [10] 36.8 µM and 36.9 µM

Nc1ccc(C(=O)OCCCOC(=O)c2ccc(N)cc2)cc1
inactive: [1] | [2] | [3] | [4] | [5] | [6] | [7]

CC(C)(C)C1CCC(=O)CC1
active: [6] 145 µM
inactive: [1] | [2] | [3] | [4] | [5] | [7]

CC(C)[N+](C)(CCOC(=O)C1c2ccccc2Oc2ccccc21)C(C)C
inactive: [1] | [2] | [3] | [4] | [5] | [6] | [7] | [8] | [9] | [10]

O=C(Cl)c1c(Cl)c(Cl)c(C(=O)Cl)c(Cl)c1Cl
inactive: [1] | [2] | [3] | [4] | [5] | [6] | [7] | [9] | [10]
